From PubChem BioAssay AID624331 (National Center for Advancing Translational Sciences (NCATS), 2012)
Inconclusive results are not listed. Entries that show only a call come without a potency. Active and inactive are the calls of the source. The call rests on the fitted dose curve; in most records, active means well fitted activation curve with a large enough effect; inconclusive means small, poorly fitted or top-dose-only effect; inactive means no such curve, though single readings can be large or run the other way.

assay: qHTS assay for re-activators of p53 using a Luc reporter: Hit Validation with no p53 Expressed; conditions: p53-null cells, luciferase reporter counter-screen; series mostly up to 46.1 µM
Procedure, shortened: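 Counter-screen of primary hits in a cell line not transfected with p53, in Opti-MEM with 10% FBS; compounds at several concentrations (10 mM stock, 1:5; top 46.1 µM in well), 24 h at 37 deg C, 5% CO2. Luminescence read after 10 min with Amplite reagent.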
Potency means the concentration at half of the fitted maximal effect.

Row | SMILES | Potency
1 | O=C(Nc1ccc2c(c1)CCC2)c1ccccc1 | inactive
2 | O=C(O)CCCC(=O)NCCc1ccncc1 | inactive
3 | CCc1ccc(N=c2c([N+](=O)[O-])nn(-c3ccccc3)n2O)cc1 | inactive
4 | O=C(Nc1nc2ccccc2s1)c1ccc2c(c1)OCO2 | inactive
5 | Brc1ccccc1-c1nc(-c2ccccc2)no1 | inactive
6 | Cc1ccc(C(=O)N2CC(=O)Nc3ccc(F)cc3C2c2ccc(F)cc2)cc1[N+](=O)[O-] (stereo not given) | inactive
7 | COc1cc(C(C)=O)ccc1Oc1ncnc2c1cnn2-c1ccc(F)cc1 | inactive
8 | CCOC(=O)c1c(C)nc(-c2ccccc2)nc1NC(=O)CC | inactive
9 | COc1ccc(N2CCN(C3CCCN(Cc4cccc(OC)c4)C3)CC2)cc1 (stereo not given) | inactive
10 | COc1ccc(/C(O)=C2/C(=O)C(=O)N(CCN3CCOCC3)C2c2ccccn2)cc1 (stereo not given) | inactive
11 | COCCN(Cc1cn[nH]c1-c1ccc2cc(OC)ccc2c1)C(C)C | inactive
12 | Cc1ccc(NC(=O)/C(Cl)=C/c2ccccc2)cc1C | inactive
13 | Cc1ccc(-c2noc(CN3CCC(C(N)=O)CC3)n2)cc1 | inactive
14 | COc1ccc(N2C(=O)CC(Cc3ccc(Br)cc3)C2=O)cc1 (stereo not given) | inactive
15 | O=C(O)C1C2C=CC(C2)C1C(=O)Nc1ccccc1Br (stereo not given) | inactive
16 | CCN1CCN(/C=N/c2nc3c(s2)CCCC3)CC1 | inactive
17 | O=C(N/N=C/c1cccs1)c1n[nH]c2c1CCC2 | inactive
18 | CC(C)c1ccc(NC(=O)c2snc3ccc(Cl)cc23)cc1 | 1.03 µM (active)
19 | O=C(c1ccc(N2CCN(S(=O)(=O)c3ccccc3)CC2)c([N+](=O)[O-])c1)N1CCOCC1 | inactive
20 | COc1cc(N/N=C/c2ccccc2O)ncn1 | inactive
